Compound activity (PubChem BioAssay)
Cycloheximide cs – counter-screen for Shiga toxin inhibitors: cycloheximide protein synthesis inhibition; cell reporter, cycloheximide protein synthesis inhibition counterscreen; max response, %; actives 12% (n = 300,000); AID 2314; in the data active = max response mostly above about 13%, no sharp cut-off; inactive = mostly below about 14%; also: read at 38.3 µM for the half of the compounds with a filed dose
Tb PYK inh – T. brucei pyruvate kinase inhibition | Q57TT1 | TbPYK enzyme, Kinase-Glo Plus ATP luminescence, 45 min | Potency, µM (highest dose often 76.8 µM), actives largely listed as inhibitors | actives 0.12% (n = 410,000) | AID 624173; also: nearly all actives have a fitted effect of over 50% in size
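TbPYK + substrate in 50 mM TEA pH 7.2, 100 mM KCl, 10 mM MgCl2, 0.05% BSA, 0.01% Tween-20; cpd pinned; ADP 130 uM final; 45 min RT; Kinase-Glo Plus 10 min; luminescence endpoint.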
Giardia FBPA inh – inhibitors of Giardia lamblia fructose-1,6-bisphosphate aldolase; Potency, µM (titrated, usually from 59.6 µM), hits mostly inhibitors; actives 0.71% (n = 290,000); purified Giardia FBPA; A8B2U2; AID 2451; also: nearly all actives have a fitted effect of over 55% in size
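Giardia FBPA (40 nM reagent) was preincubated 10 min at RT with compound (up to 57.5 uM final), then substrate plus GAPDH/TPI/NAD/arsenate coupling system with diaphorase/resazurin was added; resorufin fluorescence (525/598 nm) was read after 20 min.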
Shiga toxin inh – Shiga toxin inhibition; AID 2315; inhibition, % at 38.7 µM; Vero cells, Shiga toxin protein synthesis inhibition reporter; actives 9.2% (n = 290,000); in the data active = inhibition mostly above about 28%, no sharp cut-off; inactive = mostly below about 43%
LmPK inhibitor – blocks Leishmania mexicana pyruvate kinase activity | Q27686 | purified LmPK, Kinase-Glo ATP luminescence, 1 h | Potency, µM (titrated, usually from 57.5 µM), most hits filed as inhibitors | actives 0.37% (n = 290,000) | AID 1721
Target sequence (Q27686 whole entry, looked up): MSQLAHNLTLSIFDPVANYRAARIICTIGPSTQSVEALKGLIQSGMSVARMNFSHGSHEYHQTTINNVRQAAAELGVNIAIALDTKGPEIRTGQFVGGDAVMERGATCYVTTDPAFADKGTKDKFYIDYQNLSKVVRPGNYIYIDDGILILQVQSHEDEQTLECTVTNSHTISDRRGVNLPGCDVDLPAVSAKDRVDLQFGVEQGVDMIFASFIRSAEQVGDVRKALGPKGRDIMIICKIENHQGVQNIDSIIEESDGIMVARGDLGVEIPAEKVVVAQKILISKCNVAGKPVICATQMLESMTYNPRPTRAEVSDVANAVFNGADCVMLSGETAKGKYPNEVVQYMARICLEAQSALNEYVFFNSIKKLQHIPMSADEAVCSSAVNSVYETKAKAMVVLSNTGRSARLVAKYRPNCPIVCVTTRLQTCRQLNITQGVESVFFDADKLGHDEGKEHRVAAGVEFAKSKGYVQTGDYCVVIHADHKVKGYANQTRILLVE
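qHTS format; LmPK 0.1 nM; substrates PEP 0.5 mM and ADP 0.1 mM. One-hour room-temperature incubation, then coupled luciferase luminescence; 0.5 nM enzyme wells mark activation.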
Sm TGR inh – inhibitors of Schistosoma mansoni thioredoxin glutathione reductase; Q962Y6; purified TGR, DTNB reduction, TNB absorbance 405 nm; Potency, µM (series often up to 114 µM), most hits filed as inhibitors; actives 3% (n = 360,000); AID 485364; also: nearly all actives have a fitted effect of over 60% in size
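TGR 20 nM + NADPH 100 uM (dispensed conc.), cpd preinc 15 min RT; start with NADPH (500 uM addition) then DTNB (15 mM addition). Kinetic TNB absorbance, 405 nm filter. Four-parameter Hill fit across titration.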
Numbers stand for hits; . = inactive; ? = inconclusive; / = not tested or not shown; + = active, no number; [ ] = dose if it differs, or a comment. The sample as a whole holds a higher share of hits than the screen did. Unless noted, calls follow the shape of the dose curve; as a rule, active = well fitted curve in the direction sought with a large enough effect; inconclusive = small, poorly fitted or top-dose-only effect, or another doubt; inactive = no such curve, though single readings can be large; an effect the other way counts as inactive or inconclusive.

SMILES	Cycloheximide cs	Tb PYK inh	Giardia FBPA inh	Shiga toxin inh	LmPK inhibitor	Sm TGR inh
COc1cc(/C=N/N2CCN(c3ccccc3OC)CC2)ccc1O	26	.	.	+	.	.
Cc1ccc(NC(=O)CCNS(=O)(=O)c2ccc3c(c2)CCCC(=O)N3)cc1	/	.	/	/	/	.
O=C(CCc1nnc(CCCCc2ccccc2)o1)NCCn1cccn1	.	.	.	.	.	.
Cc1cc(=O)cc(C)n1-c1ccccc1N	.	.	.	.	.	.
C=CCN1C(=O)NC(=O)/C(=C/c2c(CCN(C)C(=O)c3ccccc3)cc3c(c2OC)OCO3)C1=O	.	.	.	.	.	.
Cc1ccccc1-c1cc(-c2ccccc2O)on1	52	.	.	76	.	.
Cc1ccc(OCC(=O)O/N=C(\N)c2ccncc2)cc1C	28.9	.	.	53.9	.	.
NC(=O)C(C(=O)/C=C/c1ccc(Cl)cc1)=C1SCCS1	15	.	.	.	.	.
Cc1ccc(S(=O)(=O)Oc2cccc(/C=N/Nc3ccc(C(=O)O)cc3)c2)cc1	37	.	18µM	26	.	.
Cc1cc(C(=O)CSc2nc3ccccc3n2CCC#N)c(C)n1Cc1cccs1	46.0	.	.	55.2	.	.
Cc1ccc(-c2[nH]ncc2C(=O)c2ccccc2C)c(O)c1	.	.	.	.	.	.
COc1ccccc1-c1nc2ccccc2c(=O)n1O	.	.	.	.	.	.
COc1ccc2nc(NC(=O)c3nc(S(=O)(=O)Cc4ccccc4)ncc3Cl)sc2c1	/	.	/	/	/	.
CC(=O)c1sc(C(=O)O)c(-c2ccco2)c1-c1ccco1	.	?	?	.	.	20µM
O=C(Nc1ccccc1)c1cn2ccccc2n1	.	.	.	.	16µM	.
Cc1cc(C)cc(N(CC(=O)NCc2ccco2)S(=O)(=O)c2ccccc2)c1	.	.	.	47.9	.	.
O=c1c(O)c(-c2ccc(O)cc2O)oc2cc(O)cc(O)c12	.	/	.	.	.	.
O=S(=O)(c1ccc(Cl)cc1)c1nc(-c2ccco2)oc1N1CCOCC1	.	.	.	.	.	.
CCOC(=O)Cc1csc(NC(=O)CC(C)(C)C)n1	32	.	.	122	.	.
Clc1ccc(-c2nc(-c3cc4cc(Cl)ccc4o3)cs2)cc1	.	.	.	.	.	.
CCOC(=O)c1nc(S(C)(=O)=O)ncc1N1CCOCC1	.	.	.	.	.	.
Cc1cc(Nc2c(C)n(C)n(-c3ccccc3)c2=O)n2c(nc3cc(F)c(F)cc32)c1C#N	.	.	.	.	.	8.91µM
COc1ccccc1N1CCN(c2ccc(NC(=O)c3ccc(C)cc3)cc2C(=O)O)CC1	/	.	/	/	/	.
COc1ccc2oc(-c3ccccc3)c(C(N)=O)c2c1	27.6	.	.	.	.	.
COc1cccc(CNC(=O)c2ccc(-n3c(C)cc4c3CCCC4)cc2)c1	/	.	/	/	/	?
SMILES	Cycloheximide cs	Tb PYK inh	Giardia FBPA inh	Shiga toxin inh	LmPK inhibitor	Sm TGR inh
Cc1ccc(OCCCCn2ccnc2)c([N+](=O)[O-])c1	21	.	?	.	.	.
O=C(CCS(=O)(=O)c1ccc2c(c1)NC(=O)CS2)NCCc1ccc(Cl)cc1	.	.	/	.	.	?
Cc1ccc(O)c(N=Nc2ccc(S(=O)(=O)N3CCCC3)cc2)c1	27	.	.	42	.	.
COc1ccc(N=Nc2cc(C)ccc2O)cc1	48	.	.	82	?	.
COc1cccc(C(=O)N(Cc2ccc(N(C)C)cc2)Cc2ccco2)c1	/	.	/	/	/	.
COc1ccc(/C=C/c2nnc(NC(=O)CSc3ccc(C)cc3)s2)cc1	15	.	.	94	.	.
C=CCNC(=O)Cn1nnc(-c2ccc(-c3ccc(OC)cc3)cc2)n1	23	.	.	51	.	.
CS(=O)(=O)N(CC(=O)Nc1ccc2c(c1)OCCO2)c1ccc2c(c1)OCO2	10	.	.	.	.	.
CN(C(=O)COc1ccc(Cl)cc1Br)C1CCCCC1	45.3	.	.	71.9	.	.
CN1CC[C@]23c4c5ccc(O)c4OC2C(O)CCC3[C@H]1C5 (some centres undefined)	/	.	/	/	/	/
